# KCNQ2 enhance: enhances the rat KCNQ2 potassium channel | actives 0.54% (n = 310,000) | O88943 | B-score at 10 µM | CHO-K1 KCNQ2, FluxOR thallium flux fluorescence; stronger effect = higher value;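 active = fluorescence ratio B-score at least 3 SD of library B-scores, with initial fluorescence B-score within 3 of them, cut at about 5.3 in these data; same plate scores as AID 2156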;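 note: B-score of peak minus minimum over baseline fluorescence ratio after K+ and Tl+ stimulus; positive B-score means potentiation of KCNQ2 with more thallium influx and brighter signal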
# Target sequence (O88943 whole entry, looked up): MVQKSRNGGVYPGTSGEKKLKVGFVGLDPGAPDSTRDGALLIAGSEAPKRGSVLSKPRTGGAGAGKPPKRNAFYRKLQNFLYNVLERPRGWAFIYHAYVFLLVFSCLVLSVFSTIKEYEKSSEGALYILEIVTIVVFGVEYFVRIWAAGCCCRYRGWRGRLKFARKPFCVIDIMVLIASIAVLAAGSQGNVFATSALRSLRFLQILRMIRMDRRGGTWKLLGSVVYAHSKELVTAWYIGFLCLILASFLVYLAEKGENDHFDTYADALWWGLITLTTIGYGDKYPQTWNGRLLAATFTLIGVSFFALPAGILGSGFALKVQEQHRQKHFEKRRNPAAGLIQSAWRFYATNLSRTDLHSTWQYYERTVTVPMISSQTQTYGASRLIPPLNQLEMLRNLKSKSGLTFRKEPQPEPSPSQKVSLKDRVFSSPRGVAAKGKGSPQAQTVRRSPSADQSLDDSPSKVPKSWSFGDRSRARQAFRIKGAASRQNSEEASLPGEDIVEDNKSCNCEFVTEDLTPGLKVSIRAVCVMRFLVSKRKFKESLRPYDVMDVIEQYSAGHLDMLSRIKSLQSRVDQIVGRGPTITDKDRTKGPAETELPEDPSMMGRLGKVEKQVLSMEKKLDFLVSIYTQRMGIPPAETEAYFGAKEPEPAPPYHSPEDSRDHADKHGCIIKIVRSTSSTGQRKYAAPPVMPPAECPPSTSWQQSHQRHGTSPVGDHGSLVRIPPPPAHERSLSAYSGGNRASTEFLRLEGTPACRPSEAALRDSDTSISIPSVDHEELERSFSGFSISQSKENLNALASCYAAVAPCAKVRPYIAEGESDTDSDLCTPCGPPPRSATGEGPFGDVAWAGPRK
# KCNQ2 inh: inhibitors of rat KCNQ2 potassium channel; O88943; B-score at 10 µM; AID 2156; CHO-K1 KCNQ2, FluxOR thallium flux, 20 min; stronger effect = lower value; actives 1.1% (n = 310,000);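 active = fluorescence ratio B-score at most minus 3 library SDs, with starting brightness B-score within 2 library SDs, cut at about -5.5 in these data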
# KCNQ2 inh conf: confirmation of rat KCNQ2 potassium channel inhibitors. activity change, negative = inhibition, % at 10 µM. actives 57% (n = 1,000). shares compounds with KCNQ2 inh. KCNQ2-expressing cells, thallium flux, inhibition; stronger effect = lower value. AID 493025;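 note: 0% = vehicle wells and values are ratio percent relative to vehicle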
# KCNQ1 spec: KCNQ2 inhibitor that also affects human KCNQ1 channel | shares compounds with KCNQ2 inh | KCNQ1-expressing cells, FluxOR thallium flux fluorescence; stronger effect = lower value | activity change, negative = inhibition, % at 10 µM | actives 15% (n = 1,000) | AID 493026;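 active = activity change at least 3 SD of negative controls below their mean in both duplicate wells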;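 note: CHO cells stably transfected with KCNQ1 and depolarized by potassium stimulus; peak minus minimum fluorescence over baseline after thallium addition; 0% = vehicle negative control and -100% = blank without thallium stimulus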
# CHO Tl ctr: counter-screen for KCNQ2 inhibitors: effect in parental CHO cells; shares compounds with KCNQ2 inh; thallium flux counter-screen; stronger effect = lower value; activity change, % at 10 µM; actives 14% (n = 1,000); AID 493029;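 note: 0% = vehicle negative controls with stimulus buffer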
# KCNQ2 patch conf: confirmation of rat KCNQ2 potassium channel inhibitors; shares compounds with KCNQ2 inh; KCNQ2-expressing cells, automated patch clamp current; calls only at 10 µM; actives 49% (n = 550); AID 588531
# * hit, by the source's call; i = inactive; x = no result shown; + = active, no number. In the library only some 1.6% were active in any assay of this set; here they are far more common. Unless noted, the rule behind the calls is not given here.
SMILES,KCNQ2 enhance,KCNQ2 inh,others
C/C=C/c1ccc(OCC(=O)NCc2ccccc2OC)c(OC)c1,-6.7,-6.7*,KCNQ2 inh conf=i;KCNQ1 spec=i;CHO Tl ctr=i
Cc1ccc(C)c(NC(=O)c2sc(Cl)nc2-c2ccccc2)c1,-8,-8*,KCNQ2 inh conf=i;KCNQ1 spec=i;CHO Tl ctr=i
CCCc1cc(C(=O)N2CCCC(Nc3ccc(C)c(C)c3)C2)n(C)n1 (stereo not drawn),x,i,
CS(=O)(=O)N(CC(=O)NCc1ccccc1)Cc1ccc(Cl)cc1,x,i,
CCN(Cc1ccccc1)C(c1ccc(C)cc1)c1nnnn1C(C)(C)CC (stereo not drawn),-8.8,-8.8*,KCNQ2 inh conf=-28%*;KCNQ1 spec=i;CHO Tl ctr=i;KCNQ2 patch conf=i
CCOC(=O)c1sc(NC(=O)c2ccncc2)c(C#N)c1C,0.3,i,
O=C(CCS(=O)(=O)c1ccccc1)NC1CCCCC1,0.47,i,
O=C(O)c1ccc2c(c1)C1C=CCC1C(c1ccncc1)N2 (stereo not drawn),1.9,i,
COc1ccc(CCC(C)NCc2ccc(Cl)c(Cl)c2)cc1 (stereo not drawn),x,i,
COc1ccc(C(CNC(=O)c2oc3cc(C)c(Cl)cc3c2C)N2CCCCC2)cc1 (stereo not drawn),-5.8,-5.8*,
Cc1cc(Cl)cc(C)c1OCCNCc1ccccc1,-6.9,-6.9*,KCNQ2 inh conf=i;KCNQ1 spec=i;CHO Tl ctr=i
CCOC(=O)N1CCC(N(CCCOC)C(=O)Nc2cccc(OC)c2)CC1,x,i,
COc1ccc(S(=O)(=O)N2CCc3ccccc32)cc1C(=O)O,x,i,
Cc1c(C(=O)Nc2ccc(F)cc2)sc2ncn(CC(=O)N3CCCCC3)c(=O)c12,x,i,
Cc1cc(C(=O)CSc2nc3ccccc3[nH]2)c(C)n1C,x,i,
CC(=O)NCCCc1nc2ccccc2n1Cc1c(F)cccc1Cl,x,i,
CCOc1ccc(C(=O)Nc2cccc(-c3nc4cccnc4o3)c2)cc1Cl,-10,-10*,KCNQ2 inh conf=i;KCNQ1 spec=i;CHO Tl ctr=i
C=CCC1(CC=C)CCCN1C(=O)C1CCC(=O)N(CCc2ccc(Cl)cc2)C1 (stereo not drawn),-8.2,-8.2*,KCNQ2 inh conf=-29%*;KCNQ1 spec=i;CHO Tl ctr=i;KCNQ2 patch conf=+
COc1cc(OC)cc(C(=O)N2CCN(C(=O)c3cccnc3)CC2)c1,1.1,i,
C/C(=N\NC(=O)CNc1cccc(C(F)(F)F)c1)c1ccc(Br)cc1,x,i,
Cc1cccc(NCc2nc3ccccc3n2Cc2ccccc2)c1,-8.4,-8.4*,KCNQ2 inh conf=i;KCNQ1 spec=i;CHO Tl ctr=i
O=C(CCN1CCc2ccccc2C1)c1ccc2c(c1)OCCO2,-8.3,-8.3*,KCNQ2 inh conf=-16%*;KCNQ1 spec=i;CHO Tl ctr=i;KCNQ2 patch conf=+
N#CCCn1cc(C(=O)N2CCOCC2)c(-c2ccc3c(c2)OCCO3)n1,x,i,
Cc1ccc(N2C(=O)N(CC(=O)NCc3ccccc3Cl)C(=O)C2C)cc1 (stereo not drawn),-6.6,-6.6*,KCNQ2 inh conf=-28%*;KCNQ1 spec=i;CHO Tl ctr=i;KCNQ2 patch conf=+
O=c1c2ccccc2nnn1Cc1ccc2ccccc2c1,0.26,i,
SMILES,KCNQ2 enhance,KCNQ2 inh,others
C=CCN1C(=O)CS/C1=N\N=C\c1cccc([N+](=O)[O-])c1,x,i,
COCC(C)NC(C(=O)Nc1cccc(C(C)=O)c1)c1ccccc1 (stereo not drawn),0.75,i,
Cc1ccc2c(C)c(C(=O)N3CCN(Cc4ccc5c(c4)OCO5)CC3)oc2c1C,-6.9,-6.9*,KCNQ2 inh conf=i;KCNQ1 spec=i;CHO Tl ctr=i
COc1cccc(NC(=O)c2cc(CN3C(=O)c4ccccc4C3=O)ccc2OC)c1,x,i,
CCOC(=O)C1=NN(C(=O)c2ccco2)C2(CC2)C1,0.13,i,
O=[N+]([O-])c1ccc(C2CCCC/C2=N\OCc2cccc(F)c2)c([N+](=O)[O-])c1 (stereo not drawn),-8.3,-8.3*,KCNQ2 inh conf=i;KCNQ1 spec=i;CHO Tl ctr=i
Cc1ccc(-c2nc3c4ccccc4ccn3c2CN2CCCCC2)cc1,x,i,
CC(OC(=O)CCCN=C1NS(=O)(=O)c2ccccc21)C(=O)Nc1ccc(F)c(F)c1F (stereo not drawn),1.2,i,
CC1CC(O)C(C)CN1 (stereo not drawn),x,i,
Cc1sc2ncnc(SCC(=O)N3CCN(C(=O)c4ccco4)CC3)c2c1C,0.17,i,
COc1ccc(NC(=O)CN(C)C(=O)CCCc2nc3ccccc3s2)cc1,x,i,
CN(C)S(=O)(=O)c1ccc(N2CCCC2)c(C(=O)NNC(=O)COc2ccc(Cl)cc2)c1,-7,-7*,KCNQ2 inh conf=i;KCNQ1 spec=i;CHO Tl ctr=i
COc1cccc(C2C(C(=O)Nc3ccc(C)cc3C)=C(C)Nc3ncnn32)c1OC (stereo not drawn),-12,-12*,KCNQ2 inh conf=i;KCNQ1 spec=i;CHO Tl ctr=i
CCCCCNC(=O)c1c[nH]c2ccc(S(=O)(=O)N3CCC4(CC3)OCCO4)cc2c1=O,x,i,
COCCNC(=O)Cn1nc(-c2ccc(C)cc2)c2ccccc2c1=O,1.5,i,
CCOC(=O)c1c(-c2cccs2)csc1NC(=O)COC(=O)c1c(C)noc1C,-10,-10*,KCNQ2 inh conf=-24%*;KCNQ1 spec=i;CHO Tl ctr=i;KCNQ2 patch conf=i
COc1cccc(CN2CCNC(=O)C2CC(=O)N(Cc2cnn(C)c2)C(C)C)c1 (stereo not drawn),x,i,
Cc1ccc(NC(=O)CSc2nnnn2-c2cccnc2)c(C)c1,1.5,i,
CN(C)C(CNC(=O)c1ccc(C(=O)c2ccccc2)cc1)c1ccccc1 (stereo not drawn),x,i,
CCCN(CCC)C(=O)c1oc2ccccc2c1NC(=O)Cc1cccc(OC)c1,x,i,
Nc1ncc(Br)cc1S(=O)(=O)NCCC(=O)NCCc1ccc(Cl)cc1,0.01,i,
O=[N+]([O-])c1cc(-c2cnc3ccccc3n2)ccc1Oc1ccc(F)cc1,-8.4,-8.4*,KCNQ2 inh conf=-20%*;KCNQ1 spec=i;CHO Tl ctr=i;KCNQ2 patch conf=i
Cc1ccc(S(=O)(=O)NCC2COc3ccccc3O2)cc1 (stereo not drawn),x,i,
COc1ccc(CNC(=O)C2CCN(S(=O)(=O)c3c(C)noc3/C=C/N(C)C)CC2)cc1,0.77,i,
CCCCN(C(=O)c1cc(S(=O)(=O)N2CCOCC2)ccc1Cl)c1c(N)n(CC(C)C)c(=O)[nH]c1=O,x,i,
SMILES,KCNQ2 enhance,KCNQ2 inh,others
CCOC(=O)c1sc(Nc2nc3c(OC)cccc3s2)nc1C,0.13,i,
CCC1(c2ccc(F)cc2)NC(=O)N(CC(=O)Nc2ccc(S(N)(=O)=O)cc2)C1=O (stereo not drawn),x,i,
Cc1cccc(C)c1OC1(c2ccccc2)OC(=O)c2ccccc21 (stereo not drawn),-8.6,-8.6*,KCNQ2 inh conf=i;KCNQ1 spec=i;CHO Tl ctr=i
CCC(C(=O)N1CCCCCC1)n1nc(C)n2c(cc3occc32)c1=O (stereo not drawn),x,i,
CCOC(=O)Cn1ccc(NC(=O)c2ccc3c(c2)OCO3)n1,x,i,
Cc1ccc(C2C(C=Nc3c(C)n(C)n(-c4ccccc4)c3=O)=C(c3ccccc3)Oc3ccccc32)cc1 (stereo not drawn),-11,-11*,KCNQ2 inh conf=-24%*;KCNQ1 spec=i;CHO Tl ctr=i;KCNQ2 patch conf=i
Nc1nc2c(F)c(F)c(F)cc2s1,1.3,i,
CCOc1ccc2nc(SCC(=O)Nc3ccc(S(=O)(=O)N4CCCC4)cc3)c(C)cc2c1,-8.5,-8.5*,KCNQ2 inh conf=i;KCNQ1 spec=i;CHO Tl ctr=i
CN1/C(=C\C(=O)Nc2ccc(Cl)cc2)C(C)(C)c2ccccc21,-8.1,-8.1*,KCNQ2 inh conf=-27%*;KCNQ1 spec=i;CHO Tl ctr=i;KCNQ2 patch conf=i
CCCCNC(=O)O[C@@H]1C[C@H]2CCC(=O)N3CC[C@@H](C1)[C@@H]23,1.6,i,
CCCCN1C(=O)/C(=C2\SC(N3CCCCC3)=NC2=O)c2ccccc21,0.48,i,
CC(=O)c1ccc(NC(=S)N2CCCC(CO)C2)cc1 (stereo not drawn),13*,i,
O=C(CSc1nnc(-c2cccs2)n1Cc1ccccc1)NCc1ccc2c(c1)OCO2,x,i,
CCOc1ccc(CN(C)C(=O)CNC(=O)c2cc(OC)c(OC)c(OC)c2)cc1,0.99,i,

# Screens as filed in PubChem.
